# Most compounds without a hit are left out; they make up all but 1.9% or so of the library.
# Menin-MLL TR inh: displaces Texas Red mutant MLL peptide from human menin. Potency, µM (doses to about 61.6 µM), without a hit: top-dose FP activity change, negative = inhibition, usual class: inhibitors. 270,000 tested, 0.23% active. AID 1768. Menin + Texas Red MLL mutant peptide, fluorescence polarization. O00255; active = well fitted inhibition curve with a large enough effect in the polarisation, with a control signal flat, not every such curve was filed as active; inconclusive = small, poorly fitted or top-dose-only effect, or effect the other way, or a change in a side signal; inactive = no such curve, though single readings can be large or run the other way; the % refers to the polarisation; also: potency is read from the fitted curve at half-maximal effect; % of control where 0% means no effect
# PINK1 modulator: changes PINK1 expression. Potency, µM (doses to about 76.6 µM), without a hit: at the highest dose activation (PINK1 increase), most hits filed as activators. PINK1 immunofluorescence, high-content cytometry, 24 h. 410,000 tested, 0.2% active; active = well fitted activation curve with a large enough effect; inconclusive = small, poorly fitted or top-dose-only effect; cell line not stated here; also: potency is read from the fitted curve at half-maximal effect; % of control where 0% means no effect; nearly all actives have a fitted effect of over 65% in size
#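 Cells are seeded, rested 12 hours, then given compound at five concentrations or DMSO for 24 hours. After fixation, blocking and antibody staining, PINK1 amount and mitochondrial localization are scored; CCCP serves as control.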
# ClpP mod: qHTS Assay for Activators of ClpP | Potency, µM (titrated, usually from 57.5 µM), inactives show at the highest dose activity change, negative = active | ATP-dependent Clp protease proteolytic subunit (Bacillus subtilis (strain 168)), P80244 | 340,000 tested, 1.9% active | purified B. subtilis ClpP, FRET peptide cleavage, 20 min; active = well fitted falling curve with a large enough effect; inconclusive = small, poorly fitted or top-dose-only effect; inactive = no such curve, though single readings can be large or run the other way; also: potency is read from the fitted curve at half-maximal effect; the source files actives as falling curves though it sought activators and does not explain the sign; nearly all actives have a fitted effect of over 65% in size
#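 ClpP 10 microg/mL final, pH 8 Tris/KCl buffer with BSA, glycerol, Tween-20; compound pinned in; FRET-FV substrate; RT 20 min; Ex320/Em430; ΔFRET vs ADEP 5.8 microM, DMSO, no enzyme.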
# Menin-MLL FL inh: displaces fluorescein MLL peptide from human menin. 290,000 tested, under 10 active. Fluorescence polarization, fluorescein-MLL peptide displacement from menin. FP activity change, % at 61.4 µM. AID 1766; active = well fitted curve in the direction sought with a large enough effect in the polarisation, not every such curve was filed as active; inconclusive = small, poorly fitted or top-dose-only effect, or effect the other way, or a change in a side signal; inactive = no such curve, though single readings can be large or run the other way; the % refers to the polarisation; also: % of control where 0% means no effect
# Epigenetic derep: derepresses silenced GFP reporter in murine cells | murine LDR cells, GFP reporter derepression, 30 h | Potency, µM (highest dose often 53.9 µM), for the others: at the highest dose GFP activation, usual class: activators | 280,000 tested, 0.2% active | AID 1865; active = well fitted activation curve with a large enough effect; inconclusive = small, poorly fitted or top-dose-only effect; also: potency is read from the fitted curve at half-maximal effect; % of control where 0% means no effect; nearly all actives have a fitted effect of over 60% in size
#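 Readout is the number of GFP-expressing murine LDR cells, counted by cytometry following washing. Cells were treated with compound for 30 h at 37 C; the stably integrated CMV-GFP locus is normally silent.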
# CXXC DNA block: inhibitors of human MLL CXXC domain-DNA interaction. Q03164. MLL-CXXC / FITC-HOXA9 DNA fluorescence polarization. Potency, µM (doses to about 115 µM), without a hit: at the highest dose activity change, negative = inhibition, hits mostly inhibitors. 290,000 tested, 0.037% active. AID 2662; active = well fitted inhibition curve with a large enough effect in the polarisation, with a control signal flat, not every such curve was filed as active; inconclusive = small, poorly fitted or top-dose-only effect, or effect the other way, or a change in a side signal; inactive = no such curve, though single readings can be large or run the other way; the % refers to the polarisation; also: potency is read from the fitted curve at half-maximal effect
#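 Steps: dispense CXXC domain solution (7 uM) → pin compounds or unlabeled HOX-A9 DNA control → 5 min ambient → add FLSN-HOX-A9 solution (50 nM) → spin → 30 min ambient → fluorescence polarization. Tris pH 7.5/NaCl/DTT/BSA buffer.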
# * marks the source's active call; other numbers are inactive results; ? = inconclusive; . = no result shown; ! = not confirmed by another sample; [ ] = dose if it differs, or a comment.
SMILES,Menin-MLL TR inh,PINK1 modulator,ClpP mod,Menin-MLL FL inh,Epigenetic derep,CXXC DNA block
CN(C)c1oc(-c2ccccc2Cl)nc1C#N,-12.2%,-2.6%,14.1µM*,2.9,2.3%,7.0%
CCOC(=O)c1c(CSc2nc(C)cc(C)c2C#N)n(C)c2cc(Br)c(OC(C)=O)cc12,0.3%,-0.1%,-4.9%,3.7,1.0%,-8.0%
CCOC(=O)CNC(=O)C1CCCCC1,.,-0.6%,1.6%,.,.,.
Cn1c(=O)c2c(nc(N/N=C/c3ccc(OC(=O)c4ccco4)cc3)n2Cc2ccccc2)n(C)c1=O,11.4%,2.8%,28.2µM*,2.6,-1.8%,2.5%
O=C1c2cccc3cccc(c23)C(=O)N1c1nncs1,1.7%,-1.4%,15.8µM*,0.0,-1.3%,6.5%
Cc1nc2ccccc2nc1CN1CCOc2ccc(CN3CCc4sccc4C3)cc2C1,.,-0.6%,.,.,.,.
CSc1nc2nc(C)cc(-c3ccccc3)n2n1,4.5%,-2.3%,?,3.5,-0.8%,-5.5%
COc1ccc(-c2nnc(NC(=O)C3CCCO3)s2)cc1 (stereo unspecified),-19.0%,-1.7%,12.6µM*,0.6,-1.1%,-6.0%
CC(C)(CO)NC(=O)c1cnn(-c2ncc3c(n2)-c2ccccc2CC3)c1C1CC1,.,-0.8%,.,.,.,.
N#Cc1c(SCC(=O)Nc2ccc(Cl)cc2Cl)sc2c(O)cc(=O)[nH]c12,?,31.6µM*,.,13.9,.,28.6%
Cn1nc(N)c2c(-c3ccc(Cl)cc3)c(C#N)c(N)nc21,9.8%,-1.5%,0.6%,9.3,1.0%,-4.1%
Cc1ccc(CNc2oc(-c3ccc(COc4ccc(Cl)cc4)o3)nc2C#N)cc1,.,-1.7%,?,.,?,.
Cc1ccc(Nc2c(-c3ccccc3O)nc3cc(C)ccn23)cc1,.,2.2%,28.2µM*,.,0.7%,.
COc1ccc(NC(=O)/C(C#N)=C\c2ccc(N3CCOCC3)o2)cc1,?,21.0%,.,?,15.8µM*,?
COc1cccc2c1Oc1ncccc1N(c1ccc(C(=O)NCc3cccc(C)c3)s1)C2,.,-1.8%,31.6µM*,.,3.2%,.
COc1cccc(OC)c1C(=O)Nc1nnc(-c2cccs2)s1,6.0%,0.7%,-25.4%,0.5,9.5%,-7.0%
CCCN(CCC)CCCNC(=O)c1cn(CCOC)c(=O)c2c1c1ccccc1n2C,-7.0%,28.9%[38.3 µM],14.1µM*,-0.6,-1.9%,-12.7%
O=S(=O)(c1ccc(F)cc1)N1CCN(c2nc(-c3ccccc3)nc3ccccc23)CC1,.,0.1%,?,.,.,.
COc1cc(C(=O)Nc2ccc(-c3nnc(-c4ccco4)o3)cc2)cc(OC)c1OC,4.2%,-1.1%,14.1%,1.1,13.1%,4.0%
O=C(NCCc1nnc2n1CCN(Cc1ccc3c(c1)CCO3)CC2)c1ccco1,.,1.3%,.,.,.,.
Cc1nc2ccc(NC(=O)N3CCSCC3)cc2nc1C,4.1%,0.8%,25.1µM*,0.9,0.0%,0.0%
COC(=O)[C@@H]1CCCN1C(=O)c1c(OC)cc(=O)n2c1CCN(Cc1ccc3c(c1)OCCO3)CC2,.,0.1%,.,.,.,.
CN(C)C(=O)COC(=O)c1ccccc1OCC(=O)Nc1ccc(Br)cc1,.,0.7%,-1.9%,.,.,.
COc1nc(-c2ccccc2)cc(C(F)(F)F)n1,-4.0%,4.7%[38.3 µM],1.0%,1.3,-3.0%,-1.3%
CN1CCCc2cc(/C=C/c3ccnc4ccccc34)ccc21,.,.,0.1%,.,.,.
SMILES,Menin-MLL TR inh,PINK1 modulator,ClpP mod,Menin-MLL FL inh,Epigenetic derep,CXXC DNA block
CCN1CCc2c(C#N)c(N3CCCCC3)nc(N3CCOCC3)c2C1,-9.6%,1.1%,8.91µM*,?,-7.7%,21.0%
O=P(Cc1ccccc1)(Cc1ccccc1)c1ccccc1,.,-4.1%,31.6µM*,.,.,.
COC(=O)C1CCN(Cc2ccc3c(c2)CN(C(=O)C(C)N2CCOCC2)CCO3)CC1 (stereo unspecified),.,1.4%,.,.,.,.
O=C(O)c1ccccc1OC(=O)C12CC3CC(CC(C3)C1)C2,-0.3%,-0.2%,.,2.6,0.0%,-2.4%
CCOC(=O)c1cnn2c(C(F)(F)F)cc(-c3ccco3)nc12,10.4%,0.1%,31.6µM*,1.3,-8.9%,-1.6%
COc1ccc(CNC(=O)c2cc3c(=O)n(Cc4cccnc4)ccc3nc2C)cc1,.,-0.5%,25.1µM*,.,0.8%,.
COc1cccc(C(=O)NCC2Cc3cccc(-c4ncccn4)c3O2)c1OC (stereo unspecified),.,1.2%,.,.,.,.
CCOC(=O)N1CCN(C(=O)COC(=O)c2ccccc2NCCO)CC1,.,2.2%,7.94µM*,.,.,.
Cc1oc(-c2cccc(NC(=O)c3ccccn3)c2)nc1CNC(=O)C#Cc1ccccc1,.,0.1%,.,.,.,.
COc1ccc(NC(=O)c2cc3c(=O)n(Cc4cccnc4)ccc3nc2C)cc1OC,.,-1.0%,-9.0%,.,0.0%,.
Cc1ccnc(NC(=O)c2ccc(NS(=O)(=O)/C=C/c3ccccc3)cc2)c1,.,1.6%,28.2µM*,.,.,.
C=CCNc1ncnc2c1[nH]c1ccccc12,5.7%,-0.7%,28.2µM*,1.0,-0.9%,7.6%
Cc1cccc2c(N3CCCC3)nc(CNS(=O)(=O)c3ccc4ccccc4c3)nc12,.,-1.3%,.,.,.,.
O=C(NCCN1CCCCC1)c1cc2ccccc2[nH]1,2.7%,-0.3%,17.8µM*,1.8,-4.3%,1.0%
O=C(O)CCCC1(C(=O)O)CCCC1,.,1.2%,.,.,.,.
CN1CCN(CC(=O)Nc2nnc(-c3cccs3)s2)CC1,5.6%,0.3%,22.4µM*,2.6,0.0%,10.1%
Cc1ccc2c(CC(=O)N3CCOc4ccc(CN5C[C@@H](C)O[C@@H](C)C5)cc4C3)cc(=O)oc2c1,.,0.0%,.,.,.,.
CCCCn1c2c(c(=N)c3ccccc31)CCC2,.,-2.4%,-4.1%,0.0,3.9%,18.1%
c1ccc(-c2noc(-c3cccc4ccccc34)n2)cc1,26.6%,8.8%,28.2µM*,1.8,4.8%,3.4%
COc1cc(Nc2nc(SCc3ccccc3Cl)nc3ccccc23)cc(OC)c1,.,6.3%,28.2µM*,.,-1.3%,.
CCCN(Cc1cc2cc(OC)ccc2[nH]c1=O)C(=O)c1ccncc1,-1.2%,3.5%,31.6µM*,3.5,7.4%,-2.5%

# High-throughput results from PubChem BioAssay.
